The subject of assay [1] is TYK2(JH1domain-catalytic).
The test system of a further assay is AAK1. As to conditions: concentration: 1 μM, replicates: in singlicate; n = 1.
A further assay deals with ABL1-nonphosphorylated. Particulars: concentration: 1 μM, replicates: in singlicate; n = 1.
A further assay deals with ABL1-phosphorylated. Particulars: concentration: 1 μM, replicates: in singlicate; n = 1.
A further assay has as its system ABL2. Particulars: concentration: 1 μM, replicates: in singlicate; n = 1.
The test system of another assay is ACVR1B. As to conditions: concentration: 1 μM, replicates: in singlicate; n = 1.
In another assay the test system is T1, p38-alpha.
T1 construct: gene MAPK14

The subject of another assay is T2, VPS34.
T2 construct: gene PIK3C3

Assay [2] relates to TYK2(JH2domain-pseudokinase).
A further assay concerns T3, YSK4.
T3 construct: gene MAP3K19

Another assay has as its system T4, YANK2.
T4 construct: gene STK32B

The next assay relates to T5, TRKC.
T5 construct: gene NTRK3

The next assay concerns T6, p38-beta.
T6 construct: gene MAPK11

Each structure is given as a SMILES string. pKd: −log10 of the molar value. A value given as a limit tells only on which side of the number the result lay.

Data on 16 compounds can be found in PMC5540273 (PLoS ONE, 2017).
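For %Inh in this document: KINOMEscan kinase panel screen.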
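For pKd in this document: kd values determined as follow-up on hits from a single-replicate KINOMEscan panel screen.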

`Cn1cncc1-c1cc2c(Nc3ccc(OCc4ccccc4)cc3)ncnc2cn1` [GW281179]: the negative logarithm of the Kd (pKd) in assay [1] was less than 5.00. In addition, the “%Inh” value in the assay on AAK1 was found to be 20%; in the assay with ABL1-nonphosphorylated it was 0%; in the assay with ABL1-phosphorylated it was 0%; with ABL2, 12%; in the assay with ACVR1B it was 0%.

For the compound `Fc1ccc(-c2nn3cccc(F)c3c2-c2ccncc2)cc1` [GW475620], in the assay with p38-alpha, the pKd is 6.85. Further, the “%Inh” value in the assay with AAK1 amounted to 13%; in the assay on ABL1-nonphosphorylated it was 0%; in the assay with ABL1-phosphorylated it was 0%; with ABL2 it was 2%; in the assay with ACVR1B, 23%.

Consider `Fc1ccc(-c2nc3n(c2-c2ccncc2)CCS3)cc1` [GI98581], for which the pKd in the assay with p38-alpha was 6.89. Further, the “%Inh” value was determined as 1% in the assay on AAK1; 0% with ABL1-nonphosphorylated; 0% in the assay with ABL1-phosphorylated; 9% in the assay with ABL2; 15% with ACVR1B.

On to `Cc1c(Cn2c3ccccc3n3c(=O)cc(N4CCOCC4)nc23)cccc1C(F)(F)F` [GSK2306394], for which the pKd with VPS34 was less than 5.00. The “%Inh” value in the assay on AAK1 worked out at 0%; in the assay with ABL1-nonphosphorylated, 0%; in the assay on ABL1-phosphorylated, 0%; in the assay on ABL2, 11%; in the assay with ACVR1B, 0%.

`CN1c2ccc(-c3ccc(C(N)=O)cc3)cc2-c2[nH]ncc2S1(=O)=O`: in assay [2], the pKd is 6.03. For the same compound, the “%Inh” value in the assay with AAK1 was 39%; in the assay on ABL1-nonphosphorylated, 36%; with ABL1-phosphorylated it was 9%; with ABL2, 0%; with ACVR1B, 3%.

On to `CC(=O)c1c(C)c2cnc(Nc3ccc(N4CCNCC4)cn3)nc2n(C2CCCC2)c1=O`, for which the negative logarithm of the Kd (pKd) in the assay with TTK is 8.04. Moreover, the “%Inh” value is listed as 0% in the assay with AAK1; 28% in the assay with ABL1-nonphosphorylated; 0% with ABL1-phosphorylated; 0% with ABL2; 0% with ACVR1B.

In turn, `O=C(Nc1n[nH]c2nc(-c3cccs3)c(Br)cc12)C1CC1` [SB-735297] showed a pKd in the assay on YSK4 of 6.70. The “%Inh” value in the assay with AAK1 was determined as 10%; in the assay on ABL1-nonphosphorylated it was 52%; in the assay on ABL1-phosphorylated, 30%; in the assay on ABL2 it was 0%; in the assay with ACVR1B, 0%.

`COc1ccc(CSc2nnc(-c3ccc4nccn4c3)o2)cc1C(F)(F)F` showed a pKd in the assay with YSK4 of 7.66. Also, the “%Inh” value in the assay with AAK1 was 16%; in the assay with ABL1-nonphosphorylated, 28%; in the assay with ABL1-phosphorylated, 13%; with ABL2, 21%; in the assay on ACVR1B, 23%.

For `FC(F)(F)c1ccccc1-c1cc(-c2c[nH]nc2-c2ccccn2)ccn1` [GW679396], in the assay on p38-alpha, the negative logarithm of the Kd (pKd) was 6.51. Further, the “%Inh” value in the assay on AAK1 worked out at 21%; in the assay with ABL1-nonphosphorylated, 0%; in the assay on ABL1-phosphorylated it was 0%; in the assay with ABL2 it was 1%; with ACVR1B it was 0%.

Compound `CNc1nc(-c2ccc3c(N)n[nH]c3c2)cc(N2C[C@@H](C(=O)Nc3ccccc3)CC[C@H]2C)n1` [GSK2298859] had a pKd in the assay on YANK2 of 6.66. Also, the “%Inh” value in the assay with AAK1 worked out at 12%; with ABL1-nonphosphorylated, 1%; in the assay on ABL1-phosphorylated, 0%; in the assay on ABL2, 2%; in the assay on ACVR1B, 0%.

In the case of `Cl.Cl.Cl.N#Cc1ccc(CCNc2nccc(-c3cccc(CN4CCNCC4)c3)n2)cc1` [GSK2137462], the pKd with WEE1 and in the assay with WNK4 was less than 5.00 each time. Besides, the “%Inh” value came out at 14% with AAK1; 10% with ABL1-nonphosphorylated; 0% in the assay with ABL1-phosphorylated; 9% in the assay with ABL2; 0% in the assay on ACVR1B.

`Cc1ccc(NC(=O)Nc2ccccc2F)cc1-c1ccc(C(=O)Nc2ccncc2)cc1` [GSK1398477]: the pKd with YSK4 was 5.82. Also, the “%Inh” value amounted to 28% with AAK1; 7% with ABL1-nonphosphorylated; 0% in the assay with ABL1-phosphorylated; 31% in the assay with ABL2; 3% in the assay on ACVR1B.

The compound `COC(=O)c1cccc(NC(=O)NC2CCN(c3ccnc(Nc4ccc(F)cc4)n3)C2)c1` (centres unmarked) [GSK1379725] showed a pKd in the assay with TRKC of 6.47. Moreover, the “%Inh” value in the assay with AAK1 turned out to be 0%; in the assay on ABL1-nonphosphorylated it was 0%; in the assay with ABL1-phosphorylated, 0%; with ABL2, 5%; in the assay with ACVR1B, 0%.

For `Cc1ccc(NC(=O)Nc2ccc(Cl)c(C(F)(F)F)c2)cc1-c1ccc(C(=O)Nc2ccncc2)cc1` [GSK1398470], the pKd in the assay with p38-alpha was 6.51; in the assay with p38-beta, 7.05. In addition, the “%Inh” value is given as 3% in the assay on AAK1; 1% in the assay with ABL1-nonphosphorylated; 0% with ABL1-phosphorylated; 34% in the assay on ABL2; 5% in the assay with ACVR1B.

The compound `CC(=O)c1cccc(NC(=O)NC2CCN(c3ccnc(Nc4ccc(F)cc4)n3)C2)c1` (centres unmarked) [GSK1379710] gave a negative logarithm of the Kd (pKd) with TRKC of 7.03. Besides, the “%Inh” value in the assay on AAK1 was determined as 16%; in the assay with ABL1-nonphosphorylated, 0%; in the assay with ABL1-phosphorylated, 0%; with ABL2, 0%; in the assay on ACVR1B it was 0%.

Take `c1ccc(-c2ccnc3[nH]ccc23)cc1` [SB-693578]: the negative logarithm of the Kd (pKd) with YSK4 was 6.33. Moreover, the “%Inh” value in the assay on AAK1 is 68%; with ABL1-nonphosphorylated it was 0%; in the assay with ABL1-phosphorylated it was 4%; in the assay on ABL2, 16%; in the assay with ACVR1B it was 0%.

For orientation: pKd means −log10 of the Kd, conventionally taken in molar units.
